B2AR ag: agonists of human beta-2 adrenergic receptor inducing internalization | Am2.2-beta2AR cells, FAP receptor internalization, flow cytometry | AID 504454 | P07550 | response, % (test concentration not listed) | hit rate 0.43% among 340,000;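 active means response above a set limit, near 3 SD of response in nonfluorescent compounds, cut at about 42% in these data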
Target sequence (P07550 whole entry, looked up): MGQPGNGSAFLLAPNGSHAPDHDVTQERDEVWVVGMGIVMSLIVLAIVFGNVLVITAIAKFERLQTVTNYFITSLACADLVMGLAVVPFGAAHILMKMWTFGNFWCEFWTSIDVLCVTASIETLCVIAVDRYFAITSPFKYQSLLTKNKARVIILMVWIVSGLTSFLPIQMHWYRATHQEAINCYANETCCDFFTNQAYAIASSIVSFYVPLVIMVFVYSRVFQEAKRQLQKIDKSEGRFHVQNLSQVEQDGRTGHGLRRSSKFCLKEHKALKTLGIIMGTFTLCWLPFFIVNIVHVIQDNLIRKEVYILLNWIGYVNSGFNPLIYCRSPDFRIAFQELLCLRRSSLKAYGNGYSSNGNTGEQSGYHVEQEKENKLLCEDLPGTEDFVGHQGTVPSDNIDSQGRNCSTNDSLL
tim10-1 inh: tim10-1 yeast growth inhibition. S. cerevisiae tim10-1 ts strain growth, BacTiter-Glo, 24 h. hit rate 2.2% among 330,000. inhibition, % at 20 µM;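 active means inhibition of at least 40%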;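 further: mutant grown at 25 °C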
TIM10 inh: inhibits growth of TIM10 yeast strain | inhibition, % at 10 µM | S. cerevisiae TIM10 strain growth, BacTiter-Glo luminescence, 24 h | hit rate 1.4% among 330,000 | AID 463195;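 active means inhibition of 40% or more at the single tested concentration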;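 further: wild-type TIM10 isogenic control strain grown at permissive 25 °C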
PfHsp90 yeast 2: inhibits growth of yeast expressing Plasmodium falciparum Hsp90; S. cerevisiae expressing PfHsp90, BacTiter-Glo ATP, 48 h; yeast lacking PDR1 and PDR3 efflux regulators; inhibition, % at 9.4 µM; hit rate 0.32% among 310,000; AID 504621;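 active means every replicate shows inhibition above about 80%, whatever the replicate mean, limit read from the data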
tim23-1 inh: tim23-1 yeast growth inhibition; S. cerevisiae tim23-1 growth, BacTiter-Glo luminescence, 24 h; inhibition, % at 20 µM; hit rate 1.3% among 330,000; AID 463212;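 active means growth inhibition of the mutant yeast at or above 50%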;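 further: temperature-sensitive mutant grown at 25 °C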
tim23-1 conf: tim23-1 yeast growth inhibition, confirmed; inhibition, % at 20 µM; AID 463218; shares compounds with tim23-1 inh; S. cerevisiae tim23-1 growth, BacTiter-Glo luminescence, 24 h; hit rate 83% among 4,400;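 active means inhibition above about 39% in either of two replicate wells at 20 µM, limit read from the data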;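 further: temperature-sensitive tim23-1 mutant grown at 25 °C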
Numbers stand for hits; - = inactive; . = not tested or not shown. Only some compounds are listed: those with a hit (about 3.8% of all), similar ones and a draw of the others.

SMILES	B2AR ag	tim10-1 inh	TIM10 inh	PfHsp90 yeast 2	tim23-1 inh	tim23-1 conf
CCOC(=O)c1ccc(N2C(=O)c3n[nH]c(C)c3C2c2ccco2)cc1 (centres undefined)	-	-	-	-	-	.
CSc1nc2nc3c(cc2c(=O)n1-c1ccccc1C)CCCC3	-	-	-	-	55	44
COc1cc(NC(=O)c2ccccc2)c(OC)cc1NC(=O)Cc1ccc(C)cc1	-	-	-	-	-	.
O=C(OCc1cccc(F)c1)c1cc2ccccc2cc1O	-	-	-	-	94	-
CCOc1ccccc1C(=O)N1c2ccccc2Sc2ccccc21	-	-	-	-	51	42
COc1cc(/C=C/c2ccc3cccc(O)c3n2)ccc1O	-	-	-	-	52	66
O=C(Nc1cccc(NC(=O)c2ccco2)c1)c1cccc(Br)c1	-	-	-	-	58	60
N#Cc1c(NC(=O)c2ccc([N+](=O)[O-])o2)sc2c1CCC2	-	-	-	-	58	69
NC1=NC(=O)/C(=C/c2ccc(Br)cc2)S1	-	-	-	-	-	.
COc1ccc(C(=O)NC(=S)Nc2ccc(CN3CCOCC3)cc2)cc1OC	-	-	-	.	-	.
CCNc1nc(N)c(C(=O)C23CC4CC(CC(C4)C2)C3)s1	-	-	-	-	61	54
CC(C)(C)N1C(=O)c2ccc(C(=O)Nc3nccs3)cc2C1=O	-	-	-	-	58	59
CCOC(=O)C1C(C(=O)OC)=C(C(=O)OC)c2ccccc2N1S(=O)(=O)C(F)(F)F (centres undefined)	-	-	-	-	-	.
CCOC(=O)c1[nH]c(C)c(C(=O)OCC(=O)N2CC(=O)Nc3ccccc32)c1C	-	-	-	-	-	.
COC(=O)c1ccccc1S(=O)(=O)NNC(=O)Nc1ccccc1	-	-	-	-	-	.
O=C(N/N=C/c1coc2ccc(Cl)cc2c1=O)c1cc(O)cc(O)c1	-	-	-	-	72	70
Cc1ccc(NC(=O)c2ccc(OCc3c(C)noc3C)cc2)cc1C	-	-	-	-	59	56
O=C(COc1ccc(Cl)cc1Br)OCC(=O)c1ccc[nH]1	-	-	-	.	-	.
COc1cc(/C=C/C(=O)c2ccc(C)c([N+](=O)[O-])c2)cc(OC)c1O	-	-	-	-	-	.
CCc1c(C)c(C#N)c2nc3ccccc3n2c1NCCOC	-	-	-	-	-	.
Cc1ccc(CC(=O)NNC(=O)c2cccs2)cc1C	-	-	-	.	-	.
CCOC(=O)c1cnc2ccccc2c1NCCO	-	-	-	-	-	.
COc1ccc(C2CC(c3ccc(C(F)(F)F)cc3)=NN2c2ccc(S(N)(=O)=O)cc2)cc1 (centres undefined)	-	-	-	-	51	-
CCN(CC)S(=O)(=O)c1cc(NC(=O)c2ccc(-n3cncn3)c([N+](=O)[O-])c2)ccc1C	-	-	-	-	-	.
O=C(CSc1nnc(NC(=O)C2CC(=O)N(c3ccccc3)C2)s1)NCc1ccco1 (centres undefined)	-	-	-	-	-	.
SMILES	B2AR ag	tim10-1 inh	TIM10 inh	PfHsp90 yeast 2	tim23-1 inh	tim23-1 conf
COc1cccc(CNn2c(-c3cccc(C)c3)nc3ccccc3c2=O)c1O	-	-	-	.	57	45
COc1ccc(OC)c2c1C(=O)c1ccccc1C2=O	.	-	-	.	-	.
Cn1nccc1C(=O)Nc1sc2c(c1C#N)CCCC2	-	-	-	-	-	.
NC(N)=NN=C1CCC(c2ccccc2)CC1 (centres undefined)	-	-	-	-	-	.
CCCCN1C(=O)/C(=C2\SC(N3CCCCC3)=NC2=O)c2ccccc21	-	-	-	-	-	.
CC(=O)Nc1ccc(OS(=O)(=O)c2cc(Cl)ccc2C)cc1	-	-	-	-	52	46
COC(=O)N/N=C/c1ccccc1OCCOc1ccc(OC)cc1	-	-	-	-	51	48
O=C(Nc1ncccn1)c1ccc([N+](=O)[O-])o1	-	-	-	-	-	.
COc1ccc(C(C[N+](=O)[O-])c2c(C)cc3ccccn23)c(OC)c1 (centres undefined)	-	-	-	-	82	75
Cc1cc(C)cc(OCC(=O)N/N=C/c2ccc([N+](=O)[O-])o2)c1	-	-	-	-	52	-
CCOC(=O)C(=O)NCc1ccc(/C=C2/N=C(C)C(C(=O)OCC)=C2O)o1	-	-	-	-	-	.
COc1ccc(N2CCC(CNC(=S)Nc3ccc(C)cc3C)C2)cc1 (centres undefined)	-	-	-	-	53	68
Cc1cc(C(=O)N/N=C/c2ccc([N+](=O)[O-])s2)c2ccccc2n1	-	-	-	-	65	59
CC1CCN(c2ccc(NC(=O)c3ccc([N+](=O)[O-])o3)cc2)CC1	-	-	-	.	56	-
O=C(NCCN1C(=O)S/C(=C\c2cccc(Cl)c2Cl)C1=O)C1=COCCO1	-	-	-	-	55	-
CN(C(=O)COC(=O)c1cc2ccccc2cc1O)C1CCCCC1	-	-	-	-	55	49
Cn1c(=O)c2c(nc(SCC(=O)NCC3CCCO3)n2Cc2ccc(F)cc2)n(C)c1=O (centres undefined)	-	-	-	-	-	.
CC1(C)CC(=O)C(N=Nc2cccc([N+](=O)[O-])c2)=C(O)C1	-	-	-	-	88	93
CCOC(=O)C1=CN(Cc2cccc(F)c2)S(=O)(=O)NC1c1ccc(Br)cc1F (centres undefined)	-	-	-	-	56	46
O=C(Nc1cccc(N=Cc2cc(Cl)cc(Br)c2O)c1)c1ccco1	-	-	-	-	78	90
Cc1ccc2cccc(OCC(=O)Nc3cccc(S(=O)(=O)N4CCCC4)c3)c2n1	-	-	-	-	-	.
O=C(COC(=O)c1ccc(F)cc1F)NC(=O)Nc1ccc2c(c1)OCCO2	-	-	-	-	-	.
CCCOc1cccc(C(=O)N/N=C/c2coc3ccccc3c2=O)c1	-	-	-	-	55	47
Cc1cc(C(=O)NC(=S)Nc2ccccc2N2CCCC2)ccc1[N+](=O)[O-]	-	-	-	-	-	.
COc1cc(/C=C/C(=O)OCC(=O)c2ccc(OC(F)F)cc2)ccc1O	-	-	-	-	65	54
O=C(Nc1cc(Cl)ccc1O)C1CC(c2ccccc2Cl)=NO1 (centres undefined)	-	-	-	-	52	73
COc1cc(SC)ccc1C(=O)Nc1cccc(S(=O)(=O)NC2=NCCCCC2)c1	-	-	-	.	-	.
CCN(CC)CCN1C(=O)C(=O)/C(=C(/O)c2ccc(S(=O)(=O)N3CCOCC3)cc2)C1c1ccc(C(C)C)cc1 (centres undefined)	-	-	-	-	-	.
Cc1ccccc1/C=C1\Oc2ccccc2C1=O	-	-	-	-	54	57
O=C(Nc1cccc2cccnc12)c1ccccc1Cl	-	-	-	.	-	.
